Measured values from the supplement of paper PMC12645437, “Orthogonal IMiD-Degron Pairs Induce Selective Protein Degradation in Cells” (ACS Chemical Biology, 2025).
The full ranking holds about 8,300 sequences; the median of “log2 fold change of degron read counts, EGFP-low vs EGFP+ sorted cells (limma voom), compound-induced degradation” is about -1.1, and the highest 2% start at about 3.2. Many of the other results were omitted from the sample, so the highest values are more common in it than they were.

T1: CRBN, Q96SW2
T1 chain: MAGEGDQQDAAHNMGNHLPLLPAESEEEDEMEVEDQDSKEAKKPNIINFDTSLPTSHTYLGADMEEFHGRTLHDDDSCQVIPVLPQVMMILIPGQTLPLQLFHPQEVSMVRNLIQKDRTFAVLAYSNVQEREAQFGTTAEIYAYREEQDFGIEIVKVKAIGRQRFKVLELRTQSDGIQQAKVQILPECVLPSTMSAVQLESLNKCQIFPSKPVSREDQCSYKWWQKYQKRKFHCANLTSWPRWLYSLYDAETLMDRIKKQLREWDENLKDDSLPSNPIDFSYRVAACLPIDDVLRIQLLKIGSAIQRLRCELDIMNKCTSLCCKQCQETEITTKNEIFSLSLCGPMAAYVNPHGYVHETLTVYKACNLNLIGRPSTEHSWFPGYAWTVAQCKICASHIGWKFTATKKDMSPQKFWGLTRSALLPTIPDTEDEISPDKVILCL


Target: T1, CRBN, Q96SW2
Experiment: log2 fold change of degron read counts, EGFP-low vs EGFP+ sorted cells (limma voom), compound-induced degradation; higher = more compound-induced degradation of the degron-EGFP fusion; degrons are variants of IKZF1/3 zinc finger 2; compound dose not given here
Details: Jurkat, 18 h
[1] = compound: compound 19 (5-tert-butyl-thalidomide)
[2] = compound: compound 22 (5-morpholino-thalidomide)
[3] = compound: compound 33 (diphenyl IMiD analogue)
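Note: pooled lentiviral library of zinc finger degron-EGFP fusions in mCherry-positive Jurkat cells, FACS-sorted after compound exposure, with degron abundance counted by next-generation sequencing.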

Row | Sequence | log2 fold change of degron read counts [1] | log2 fold change of degron read counts [2] | log2 fold change of degron read counts [3] | log2 fold change of degron read counts (compound: thalidomide)
1 | LDCPICGFWCTQKGNLLRHIKL [46L_47D_49P_50I_52G_53F_54W_55C_67L_, Q9UKT9] | -0.559 | -0.625 | 0.68 | 1.33
2 | FACPVCGAVFTQKGNLLRHIKL [46F_47A_49P_50V_52G_53A_54V_55F_67L_, Q9UKT9] | 3.09 | 1.74 | 1.78 | 0.502
3 | FYCPQCGAMFTQKGNLLRHIKL [46F_47Y_49P_50Q_52G_53A_54M_55F_67L_, Q9UKT9] | 0.518 | 0.45 | 0.601 | -1.06
4 | FCCNVCGAWFTQKGNLLRHIKL [46F_47C_49N_50V_52G_53A_54W_55F_67L_, Q9UKT9] | -1.92 | -1.43 | -1.27 | -1.34
5 | FICEVCGADFTQKGNLLRHIKL [46F_47I_49E_50V_52G_53A_54D_55F_67L_, Q9UKT9] | -2.24 | -0.906 | -0.571 | 0.184
6 | FTCDVCGAMFTQKGNLLRHIKL [46F_47T_49D_50V_52G_53A_54M_55F_67L_, Q9UKT9] | -1.4 | -0.892 | -0.371 | -0.84
7 | LSCNQCGFVCTQKGNLLRHIKL [46L_47S_49N_50Q_52G_53F_54V_55C_67L_, Q9UKT9] | -2.24 | -2.61 | -2 | -2.24
8 | FMCPVCGACFTQKGNLLRHIKL [46F_47M_49P_50V_52G_53A_54C_55F_67L_, Q9UKT9] | -0.624 | 0.321 | 2.31 | 0.962
9 | FVCDVCGACFTQKGNLLRHIKL [46F_47V_49D_50V_52G_53A_54C_55F_67L_, Q9UKT9] | -1.45 | -0.0454 | 0.676 | 0.186
10 | FCCPVCGACFTQKGNLLRHIKL [46F_47C_49P_50V_52G_53A_54C_55F_67L_, Q9UKT9] | 2.37 | 1.98 | 2.99 | 2.06
11 | FGCPVCGACFTQKGNLLRHIKL [46F_47G_49P_50V_52G_53A_54C_55F_67L_, Q9UKT9] | 3.88 | 3.16 | 2.81 | 1.1
12 | FWCDVCGACFTQKGNLLRHIKL [46F_47W_49D_50V_52G_53A_54C_55F_67L_, Q9UKT9] | 2.78 | 3.47 | 1.12 | -0.931
13 | FACPVCGACFTQKGNLLRHIKL [46F_47A_49P_50V_52G_53A_54C_55F_67L_, Q9UKT9] | 3.39 | 1.64 | 1.85 | 0.646
14 | FFCPVCGACFTQKGNLLRHIKL [46F_47F_49P_50V_52G_53A_54C_55F_67L_, Q9UKT9] | 3 | 3.34 | 2.16 | 1.3
15 | FSCPVCGACFTQKGNLLRHIKL [46F_47S_49P_50V_52G_53A_54C_55F_67L_, Q9UKT9] | 2.64 | 1.8 | 2.73 | 1.07
16 | FDCPVCGACFTQKGNLLRHIKL [46F_47D_49P_50V_52G_53A_54C_55F_67L_, Q9UKT9] | 1.39 | -0.358 | 1.46 | 1.34
17 | FVCPVCGACFTQKGNLLRHIKL [46F_47V_49P_50V_52G_53A_54C_55F_67L_, Q9UKT9] | -0.46 | 1.87 | 2.08 | 2.53
18 | FHCDVCGACFTQKGNLLRHIKL [46F_47H_49D_50V_52G_53A_54C_55F_67L_, Q9UKT9] | 0.383 | 0.3 | -1.01 | -2.43
19 | FRCPVCGACFTQKGNLLRHIKL [46F_47R_49P_50V_52G_53A_54C_55F_67L_, Q9UKT9] | -0.619 | 0.101 | 1.52 | 0.981
